According to PubChem BioAssay AID488835 (Broad Institute, 2010):
The campaign covered roughly 1,400 compounds. About 140 (10%) were called active.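 Rule for the calls: active = Half-maximal inhibitory dose from the fit at or below ten times the top valid tested dose; inconclusive = Invalid fit, or flat curve showing 30 to 70% inhibition; inactive = the rest.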 A selection follows. Results with a measured potency or affinity are listed apart.

molecular target: Lysine-specific demethylase 4C (Homo sapiens) (UniProt Q9H3R0); experiment: inhibition of JMJD2C H3K9me3 demethylation – biochemical, DELFIA europium, cherry-picked samples, dose response (AID 488835); conditions: GST-JMJD2C(1-420); series mostly up to 6 µM;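 note: signal is the H3K9me2 demethylation product detected by a dimethyl-specific antibody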
Sequence (Q9H3R0 1-420 limits assumed): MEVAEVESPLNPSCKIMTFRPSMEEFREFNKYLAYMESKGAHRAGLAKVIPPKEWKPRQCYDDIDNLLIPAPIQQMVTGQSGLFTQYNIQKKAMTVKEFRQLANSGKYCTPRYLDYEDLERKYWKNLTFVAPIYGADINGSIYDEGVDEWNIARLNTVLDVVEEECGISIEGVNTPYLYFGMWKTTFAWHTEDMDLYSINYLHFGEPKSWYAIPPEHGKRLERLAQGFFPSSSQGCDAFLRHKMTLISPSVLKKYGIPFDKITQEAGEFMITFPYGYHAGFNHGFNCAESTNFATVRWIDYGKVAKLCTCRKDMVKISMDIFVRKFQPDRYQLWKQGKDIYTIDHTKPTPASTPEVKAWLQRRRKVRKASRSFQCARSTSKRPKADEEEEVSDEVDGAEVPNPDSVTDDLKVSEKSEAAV

Compound | outcome
O=C(O)CCCC(=O)Nc1ccc(C(=O)NCc2cccnc2)cc1 | inactive
N#CCN1CCC(c2cc(-c3ccco3)n[nH]2)CC1 | inactive
CS(=O)(=O)N(CC(=O)O)c1cc(Cl)cc(Cl)c1 | inactive
COc1ccc(N2CCN(C(=O)CSc3nnc(-c4ccco4)n3C)CC2)cc1 | inactive
C[C@H](CO)N1C[C@H](C)[C@@H](CN(C)C(=O)Nc2ccccc2)Oc2c(NC(=O)c3ccncc3)cccc2C1=O | inactive
Cc1cccc2sc(NNC(=O)c3cc(=O)c4ccccc4o3)nc12 | inactive
CN1N=C(C(F)(F)F)CC1=O | inactive
CSC1=NCCN1C(=O)c1cccc(C(F)(F)F)c1 | inactive
Cn1c(=O)c(-c2ccccc2)nn2c3ccccc3nc12 | inactive
Cc1ccc(Nc2c(-c3ccccn3)nc3cc(C)ccn23)cc1 | inactive
CCOC(=O)N1CCC2(CC1)C(C#N)=C(N)OC1=C2C(=O)CC(C)(C)C1 | inactive
C[C@H](CO)N1C[C@H](C)[C@@H](CN(C)Cc2ccc(C(=O)O)cc2)Oc2c(NC(=O)c3ccncc3)cccc2C1=O | inactive
O=C(O)Cn1cc(/C=C2/SC(=O)N(CC(=O)N3CCCCCC3)C2=O)c2ccccc21 | inactive
O=C(O)CCC(=O)Nc1nc2nc(-c3ccccc3)cc(-c3ccccc3)n2n1 | inactive
CCN(C[C@H]1N[C@@](C)(C(=O)OC)[C@H]2C(=O)N(Cc3ccccc3)C(=O)[C@@H]12)C(=O)Nc1ccc(F)cc1 | inactive
Cc1cc(N2C(=O)C(=O)/C(=C(/O)c3ccc(F)cc3)C2c2cccc(Br)c2)no1 (centres undefined) | inactive
COc1cccc(/C=C/C(=O)NCCc2ccc(OC)c(OC)c2)c1 | inactive
CCc1ccc(-c2cc(C)no2)cc1S(=O)(=O)NCCc1ccc(OC)c(OC)c1 | inactive
Cc1ccccc1NS(=O)(=O)c1ccc(C(=O)NCC(c2ccco2)N(C)C)cc1 (centres undefined) | inactive
COc1ccccc1/C=C/C(=O)Nc1ccc(N2CCOCC2)cc1 | inactive
Cc1cc(C)c2cc(C#N)c(SCC(=O)Nc3ccc4c(c3)OCO4)nc2c1 | inactive
O=C(/C=C\Nc1ccc(Cl)cn1)c1ccc(Br)cc1 | inactive
CCCNC1=C(N(C(C)=O)c2cccc(F)c2)C(=O)c2ccccc2C1=O | inactive
C#CCOCCOCCOCCNc1nc(N2CCN(C(=O)[C@H](CCCN=C(N)N)n3cc(C(N)[C@H](C)CC)nn3)CC2)nc(N2CCN(C(=O)[C@H](CC(N)=O)n3cc(C(N)[C@@H](C)CC)nn3)CC2)n1 (some centres undefined) | inactive
C#CCOCCOCCOCCNc1nc(N2CCN(C(=O)[C@H](CCCN=C(N)N)n3cc(C(N)[C@@H](C)CC)nn3)CC2)nc(N2CCN(C(=O)[C@H](CCC(=O)O)n3cc([C@@H](N)[C@H](C)CC)nn3)CC2)n1 (some centres undefined) | inactive

Compound | outcome
C#CCOCCOCCOCCNc1nc(N2CCN(C(=O)[C@H](CCC(=O)O)n3cc(CN)nn3)CC2)nc(N2CCN(C(=O)[C@H](CCCN=C(N)N)n3cc(C(N)[C@@H](C)CC)nn3)CC2)n1 (some centres undefined) | inactive
C#CCOCCOCCOCCNc1nc(N2CCOCC2)nc(N2CCN(C(=O)[C@H](CCCN=C(N)N)n3cc(C(N)[C@@H](C)CC)nn3)CC2)n1 (some centres undefined) | inactive
Oc1cc2ccccc2cc1-c1nnc2n1-c1ccccc1SC2 | inactive
CC(=O)Nc1sc2c(c1CN1CCN(C)CC1)CCCC2 | inactive
COc1ccc(S(=O)(=O)N2CC(O)CC2C(=O)OCc2nc3sc(C)c(C)c3c(=O)[nH]2)cc1 (centres undefined) | inactive
CC1CCN(C(=O)CSc2nnc(CNC(=O)c3c(F)cccc3F)o2)CC1 | inactive
CNC(=O)c1sccc1-n1cccc1 | inactive
CCOC(=O)C1(C)NC(c2cccs2)C2C(=O)N(c3ccc(OC)cc3)C(=O)C21 (centres undefined) | inactive
Cc1ccccc1CNc1nnnn1C | inactive
Oc1ccc(Br)cc1/C=N/Nc1nc(N2CCCCC2)nc(N2CCOCC2)n1 | inactive
O=C(N/N=C/c1ccc(O)cc1)c1cncc(Br)c1 | inactive
CN1CCC[C@H]1CCNC(=O)c1c(-c2ccsc2)sc2ccccc12 | inactive
Cn1c(=O)c2[nH]c(N3CCN(c4cccc(O)c4)CC3)nc2n(C)c1=O | inactive
CC(OC(=O)CN1C(=O)COc2ccccc21)C(=O)NCc1ccc(F)cc1 (centres undefined) | inactive
Cc1ccc(C(C)C)c(Oc2nnnn2-c2ccccc2)c1 | inactive
O=C(c1cc2c(s1)CCC2)N1C(=O)c2ccccc2S1(=O)=O | inactive
O=C(Cn1cncn1)NCc1cc(F)ccc1F | inactive
C[C@H](CO)N1C[C@H](C)[C@@H](CN(C)CC2CCCCC2)Oc2c(NC(=O)C3CC3)cccc2C1=O | inactive
C[C@H]1CN([C@@H](C)CO)C(=O)c2cccc(NC(=O)C3CC3)c2O[C@H]1CN(C)Cc1ccncc1 | inactive
C[C@H](CO)N1C[C@H](C)[C@@H](CN(C)S(=O)(=O)c2cccs2)Oc2c(NC(=O)CCC(F)(F)F)cccc2C1=O | inactive
Cc1ccc(NC(=O)COC(=O)CCc2c[nH]c(=O)[nH]2)cc1 | inactive
COc1cc([N+](=O)[O-])ccc1NC(=O)CSc1nccn1C | inactive
COc1ccc(OC)c(/C=C2\SC(=S)N(Cc3cccnc3)C2=O)c1 | inactive
O=C(N1CCN(c2ccccc2)CC1)C12CC3CC(CC(C3)C1)C2 | inactive
